Assay results published in ChEMBL document CHEMBL3988442, “University of Dundee, Small-Polar-MMV Screening Library” (2021).
For part of these data: Potency and affinity values are given separately.

How the values were obtained:
Set-up in all cases: scale not given: direction of the effect not stated beside the values
[1] = target: Protein translocase subunit SecA (Escherichia coli (strain K12)) (UniProt P10408); experiment: Assay to Identify E. coli SecA ATPase Inhibitors; type: functional; conditions: 30 µM
[2] = target: T1, Ubiquitin-activating enzyme e1, putative (Leishmania donovani (strain BPK282A1)) (UniProt E9BSI1); experiment: Leishmania donovani Ubiquitin Activating Enzyme (LdE1); type: functional; conditions: 30 µM
T1 sequence (whole entry): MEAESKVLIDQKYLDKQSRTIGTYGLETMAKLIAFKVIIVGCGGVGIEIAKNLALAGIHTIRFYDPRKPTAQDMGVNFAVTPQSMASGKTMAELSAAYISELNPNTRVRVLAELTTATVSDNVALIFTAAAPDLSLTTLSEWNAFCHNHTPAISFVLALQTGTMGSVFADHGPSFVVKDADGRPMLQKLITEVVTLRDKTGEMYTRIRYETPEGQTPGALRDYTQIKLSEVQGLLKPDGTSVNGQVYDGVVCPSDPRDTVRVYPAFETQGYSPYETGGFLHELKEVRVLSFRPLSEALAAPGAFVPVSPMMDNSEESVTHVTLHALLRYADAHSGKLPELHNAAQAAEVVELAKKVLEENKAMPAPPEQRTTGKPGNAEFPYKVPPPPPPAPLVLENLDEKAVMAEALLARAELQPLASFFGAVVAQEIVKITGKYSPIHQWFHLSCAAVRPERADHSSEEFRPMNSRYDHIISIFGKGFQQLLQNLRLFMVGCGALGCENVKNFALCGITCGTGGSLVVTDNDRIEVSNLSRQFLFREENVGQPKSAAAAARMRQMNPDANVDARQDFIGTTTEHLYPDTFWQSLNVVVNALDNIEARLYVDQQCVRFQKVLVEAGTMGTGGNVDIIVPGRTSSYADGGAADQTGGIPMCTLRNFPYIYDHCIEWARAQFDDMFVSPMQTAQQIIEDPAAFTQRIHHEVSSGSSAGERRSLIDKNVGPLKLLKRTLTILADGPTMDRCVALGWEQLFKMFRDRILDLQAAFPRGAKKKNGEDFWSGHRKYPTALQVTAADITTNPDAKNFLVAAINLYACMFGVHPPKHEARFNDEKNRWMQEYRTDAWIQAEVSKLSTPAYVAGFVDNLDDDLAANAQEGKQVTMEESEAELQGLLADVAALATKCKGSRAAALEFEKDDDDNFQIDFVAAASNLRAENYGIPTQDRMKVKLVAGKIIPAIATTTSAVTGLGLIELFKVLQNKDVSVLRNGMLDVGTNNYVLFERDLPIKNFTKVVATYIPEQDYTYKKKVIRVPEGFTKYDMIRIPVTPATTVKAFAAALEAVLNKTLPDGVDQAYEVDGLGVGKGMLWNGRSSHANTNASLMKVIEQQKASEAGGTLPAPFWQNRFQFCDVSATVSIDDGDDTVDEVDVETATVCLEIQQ

[3] = target: AMP-activated protein kinase, AMPK (Homo sapiens) (UniProt P54646+O43741+P54619+Q9UGJ0+Q9Y478+Q13131+Q9UGI9); experiment: AMP-dependent Kinase enzyme assay. An in vitro enzyme assay that detects ADP turnover that is directly proportional to AMPK activity. This uses naive AMPK that is activated during the assay with MK-8722; type: functional; conditions: 30 µM
[4] = target: Sialic acid-binding Ig-like lectin 9 (Homo sapiens) (UniProt Q9Y336); experiment: Hs-Siglec9 ALPHAscreen SOP 20170721; conditions: 10 µM
Trypanosoma cruzi = experiment: Trypanosoma cruzi phosphomannomutase and mannose-1-phosphate guanylyltransferase assay; type: functional; conditions: 10 µM
[5] = target: T2, Arginase-2, mitochondrial (Homo sapiens) (UniProt P78540); experiment: in vitro enzyme assay to detect the production of urea directly proportional to the activity of Arginase II; type: functional; conditions: 33.3 µM; further: in the data most compounds retested in dose-response had high values
T2 sequence (whole entry): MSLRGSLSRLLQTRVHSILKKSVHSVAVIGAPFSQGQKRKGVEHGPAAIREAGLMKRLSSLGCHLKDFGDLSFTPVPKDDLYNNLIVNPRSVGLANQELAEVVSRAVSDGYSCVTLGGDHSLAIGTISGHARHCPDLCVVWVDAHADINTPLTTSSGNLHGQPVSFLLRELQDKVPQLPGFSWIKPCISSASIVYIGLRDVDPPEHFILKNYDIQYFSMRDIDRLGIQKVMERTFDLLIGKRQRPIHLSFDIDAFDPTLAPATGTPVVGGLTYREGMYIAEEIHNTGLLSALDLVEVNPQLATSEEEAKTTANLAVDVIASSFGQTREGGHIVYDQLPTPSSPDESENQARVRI

[6] = target: T3, Proteasome subunit beta (Trypanosoma cruzi) (UniProt O96673); experiment: Trypanosoma cruzi proteasome chymotrypsin-like activity (TcProtChymo) assay.; further: in the data most compounds retested in dose-response had high values; type: functional; conditions: 9.37 µM
T3 sequence (whole entry): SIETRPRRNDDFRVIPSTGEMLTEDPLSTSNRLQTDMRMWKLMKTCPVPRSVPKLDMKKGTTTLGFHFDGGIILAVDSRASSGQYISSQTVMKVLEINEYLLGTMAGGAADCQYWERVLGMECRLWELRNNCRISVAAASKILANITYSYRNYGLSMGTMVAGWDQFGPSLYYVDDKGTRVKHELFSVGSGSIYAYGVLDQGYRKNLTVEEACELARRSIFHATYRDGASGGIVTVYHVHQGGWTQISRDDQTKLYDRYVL

Homo sapiens = organism: Homo sapiens; experiment: To identify inhibition of the IFN signalling (Jak-Stat) pathway via expression of an eGFP reporter gene under the control of an IFN-stimulated response element (ISRE) containing MxA promoter.; type: functional; conditions: 30 µM
[7] = target: T4, Tyrosyl-tRNA synthetase, putative (Trypanosoma cruzi (strain CL Brener)) (UniProt Q4DSP6); experiment: Trypanosoma cruzi tyrosyl tRNA synthetase (TcYRS) _High Tyrosine SOP; type: functional; conditions: 30 µM; further: in the data most compounds retested in dose-response had high values
T4 sequence (whole entry): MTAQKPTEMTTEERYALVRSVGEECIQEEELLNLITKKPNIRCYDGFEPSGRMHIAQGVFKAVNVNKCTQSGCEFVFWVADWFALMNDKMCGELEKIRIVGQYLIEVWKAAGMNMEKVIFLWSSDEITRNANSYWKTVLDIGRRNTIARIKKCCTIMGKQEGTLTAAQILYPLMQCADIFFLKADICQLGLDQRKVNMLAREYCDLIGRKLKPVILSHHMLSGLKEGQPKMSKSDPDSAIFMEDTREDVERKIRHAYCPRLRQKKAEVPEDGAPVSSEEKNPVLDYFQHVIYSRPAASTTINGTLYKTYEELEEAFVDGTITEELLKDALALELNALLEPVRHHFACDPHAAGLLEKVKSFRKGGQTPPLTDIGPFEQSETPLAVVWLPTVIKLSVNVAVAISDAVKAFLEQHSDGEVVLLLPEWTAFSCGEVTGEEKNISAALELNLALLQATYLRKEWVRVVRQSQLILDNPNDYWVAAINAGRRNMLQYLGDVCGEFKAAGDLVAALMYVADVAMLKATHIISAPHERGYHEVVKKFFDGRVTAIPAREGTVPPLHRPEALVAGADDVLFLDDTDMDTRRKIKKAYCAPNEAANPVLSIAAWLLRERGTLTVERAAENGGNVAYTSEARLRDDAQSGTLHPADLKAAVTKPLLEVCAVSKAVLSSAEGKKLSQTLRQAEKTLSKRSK

[8] = target: T4, Tyrosyl-tRNA synthetase, putative (Trypanosoma cruzi (strain CL Brener)); experiment: Trypanosoma cruzi tyrosyl tRNA synthetase (TcYRS) SOP; type: functional; conditions: 30 µM
[9] = target: Chromo domain-containing protein 1 (Saccharomyces cerevisiae (strain ATCC 204508 / S288c) (Baker's yeast)) (UniProt P32657); experiment: ScCHD-1 Enzyme Inhibition Assay; type: functional; conditions: 30 µM; further: in the data most compounds retested in dose-response had high values
Chromo domain-containing protein 1 (Saccharomyces cerevisiae (strain ATCC 204508 / S288c) (Baker's yeast)), sequence (P32657 whole entry, the tested form may be a part): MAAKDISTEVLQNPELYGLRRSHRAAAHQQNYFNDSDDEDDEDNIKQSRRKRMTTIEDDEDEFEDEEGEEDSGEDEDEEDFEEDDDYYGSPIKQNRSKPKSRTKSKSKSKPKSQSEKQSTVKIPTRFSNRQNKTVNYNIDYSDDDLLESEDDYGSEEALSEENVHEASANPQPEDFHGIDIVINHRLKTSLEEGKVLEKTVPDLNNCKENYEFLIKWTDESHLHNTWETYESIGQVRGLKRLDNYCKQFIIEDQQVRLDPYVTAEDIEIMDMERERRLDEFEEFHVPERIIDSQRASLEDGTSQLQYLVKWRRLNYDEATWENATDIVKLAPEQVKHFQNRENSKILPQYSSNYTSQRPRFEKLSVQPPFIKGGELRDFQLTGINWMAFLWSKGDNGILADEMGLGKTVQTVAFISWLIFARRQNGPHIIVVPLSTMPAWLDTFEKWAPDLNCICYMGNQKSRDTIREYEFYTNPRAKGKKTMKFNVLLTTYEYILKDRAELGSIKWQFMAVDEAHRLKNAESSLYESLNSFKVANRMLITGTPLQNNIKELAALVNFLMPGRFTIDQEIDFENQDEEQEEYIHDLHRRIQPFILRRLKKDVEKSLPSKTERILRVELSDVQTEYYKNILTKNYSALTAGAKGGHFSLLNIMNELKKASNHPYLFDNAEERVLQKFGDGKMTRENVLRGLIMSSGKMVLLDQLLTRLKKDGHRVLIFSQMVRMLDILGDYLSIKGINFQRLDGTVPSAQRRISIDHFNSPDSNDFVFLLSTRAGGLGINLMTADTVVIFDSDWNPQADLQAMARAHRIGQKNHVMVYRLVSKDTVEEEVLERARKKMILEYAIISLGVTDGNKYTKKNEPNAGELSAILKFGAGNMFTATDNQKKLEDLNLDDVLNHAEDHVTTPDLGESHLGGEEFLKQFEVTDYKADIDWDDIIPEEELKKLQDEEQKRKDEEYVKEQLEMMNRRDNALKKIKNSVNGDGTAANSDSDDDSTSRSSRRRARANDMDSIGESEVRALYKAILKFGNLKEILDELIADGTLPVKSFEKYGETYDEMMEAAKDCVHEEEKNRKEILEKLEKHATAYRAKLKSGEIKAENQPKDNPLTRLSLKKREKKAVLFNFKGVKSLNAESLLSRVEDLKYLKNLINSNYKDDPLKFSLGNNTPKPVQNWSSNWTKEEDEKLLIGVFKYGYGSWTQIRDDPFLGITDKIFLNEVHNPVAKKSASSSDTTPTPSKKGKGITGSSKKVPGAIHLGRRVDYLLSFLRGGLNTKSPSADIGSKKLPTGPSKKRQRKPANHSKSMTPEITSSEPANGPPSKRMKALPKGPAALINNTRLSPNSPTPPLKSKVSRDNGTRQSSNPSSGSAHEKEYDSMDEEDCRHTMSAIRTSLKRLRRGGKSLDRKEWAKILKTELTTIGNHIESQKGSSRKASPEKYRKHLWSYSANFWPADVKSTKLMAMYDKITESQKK

Sialic acid-binding Ig-like lectin 9 (Homo sapiens), sequence (Q9Y336 whole entry): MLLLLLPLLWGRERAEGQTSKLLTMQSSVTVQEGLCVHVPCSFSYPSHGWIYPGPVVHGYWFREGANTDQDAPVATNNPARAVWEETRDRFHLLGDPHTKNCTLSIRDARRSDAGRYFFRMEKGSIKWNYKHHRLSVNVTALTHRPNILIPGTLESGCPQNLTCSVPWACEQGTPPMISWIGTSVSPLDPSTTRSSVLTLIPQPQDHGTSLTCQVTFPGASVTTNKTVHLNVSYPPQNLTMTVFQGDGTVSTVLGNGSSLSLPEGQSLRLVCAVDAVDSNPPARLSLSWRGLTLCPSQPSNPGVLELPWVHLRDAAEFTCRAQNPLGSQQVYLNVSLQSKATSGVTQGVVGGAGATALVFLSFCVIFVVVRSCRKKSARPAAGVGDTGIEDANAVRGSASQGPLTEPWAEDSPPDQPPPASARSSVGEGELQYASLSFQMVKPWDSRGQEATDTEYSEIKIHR
Protein translocase subunit SecA (Escherichia coli (strain K12)), sequence (P10408 whole entry): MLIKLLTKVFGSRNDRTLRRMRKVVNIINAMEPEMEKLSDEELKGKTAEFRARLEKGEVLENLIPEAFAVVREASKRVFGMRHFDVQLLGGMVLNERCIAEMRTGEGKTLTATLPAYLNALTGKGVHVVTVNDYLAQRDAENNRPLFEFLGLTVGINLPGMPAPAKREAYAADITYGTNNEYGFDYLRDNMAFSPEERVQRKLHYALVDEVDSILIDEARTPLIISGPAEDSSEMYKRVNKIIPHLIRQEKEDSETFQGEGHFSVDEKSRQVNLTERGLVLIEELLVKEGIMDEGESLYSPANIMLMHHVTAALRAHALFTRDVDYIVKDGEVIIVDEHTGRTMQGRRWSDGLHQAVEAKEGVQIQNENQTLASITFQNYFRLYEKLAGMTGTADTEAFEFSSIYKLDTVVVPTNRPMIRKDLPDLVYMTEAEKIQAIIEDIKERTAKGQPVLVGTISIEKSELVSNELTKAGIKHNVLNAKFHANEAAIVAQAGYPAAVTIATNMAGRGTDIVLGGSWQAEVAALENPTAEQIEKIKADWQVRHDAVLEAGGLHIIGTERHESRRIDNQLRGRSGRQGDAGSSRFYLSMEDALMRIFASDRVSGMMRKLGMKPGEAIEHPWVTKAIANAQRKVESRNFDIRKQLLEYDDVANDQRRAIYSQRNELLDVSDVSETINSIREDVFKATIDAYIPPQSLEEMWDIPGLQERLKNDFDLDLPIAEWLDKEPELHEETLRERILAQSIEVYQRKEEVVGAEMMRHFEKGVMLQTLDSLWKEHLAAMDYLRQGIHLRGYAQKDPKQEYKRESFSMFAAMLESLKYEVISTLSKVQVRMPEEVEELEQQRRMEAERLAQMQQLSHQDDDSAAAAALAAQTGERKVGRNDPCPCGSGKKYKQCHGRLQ

Row | SMILES | Percent Effect [1] | Percent Effect [2] | Percent Effect [3] | Percent Effect [4] | Percent Effect (Trypanosoma cruzi) | Percent Effect [5] | Percent Effect [6] | Percent Effect (Homo sapiens) | Percent Effect [7] | Percent Effect [8] | Percent Effect [9]
1 | Cc1cnc(CN(C)C2CCN(CCc3ccccn3)CC2)cn1 | -1.96% | 13.5% | -8.24% | -5.72% | 5.48% | -3.88% | 14.5% | 13.7% | 7.92% | 15.8% | -6.34%
2 | CCCS(=O)(=O)N1CCC(NC(=O)c2ccc(Cl)s2)CC1 | -0.0871% | 2.67% | -1.87% | 5.67% | 5.16% | 9.9% | 3.14% | -1.58% | 8.2% | 16.1% | -3.77%
3 | CCS(=O)(=O)CCNC(=O)c1ccc(-c2ccc(C)cc2)cc1F | -3.31% | 5.2% | -1.14% | 2.26% | -2.26% | -2.76% | 14.6% | 18.8% | -14% | 1.24% | 2.27%
4 | CC(C)N(C)CC(=O)NC1CCc2nccn2C1 (centres undefined) | -0.518% | -5.33% | 4.88% | -4.8% | -4.38% | -5.21% | 3.14% | 31.6% | -2.73% | -6.17% | 2.61%
5 | CC(C)(CO)NC(=O)C1CCC(=O)N(Cc2ccc(Cl)cc2)C1 (centres undefined) | -3.58% | 1.39% | 10.2% | 1.15% | -1.26% | -3.09% | 2.81% | -9.87% | -3.16% | 0% | 0.1%
6 | CS(=O)(=O)NC[C@]12COC[C@H]1CN(C(=O)Cc1ccccc1F)C2 | 0.295% | -101% | 5.66% | -7.42% | -7.2% | -4.52% | 6.44% | -5.85% | -125% | -232% | -6.07%
7 | Cn1ccnc1-c1ccccc1C(=O)N1CCc2c(nc(N)[nH]c2=O)C1 | -3.72% | 7.79% | 3.19% | 4.47% | -2.06% | -6.9% | 16.8% | 5.31% | 4.3% | 11.1% | 3.09%
8 | CCOC[C@H]1CC[C@H]2[C@H](CCN2C(=O)c2ccncc2F)O1 | -2.56% | 2.7% | 3.1% | -3.88% | 1.07% | 3.72% | 5.92% | -17.8% | 2.15% | 3.7% | -2.81%
9 | COc1ccccc1Oc1ncccc1CNC(=O)C(C)N1CCCC1 (centres undefined) | -3.48% | 12.5% | -6.43% | 29.1% | 3.4% | 50.3% | 11.8% | -6.43% | 4.21% | 12.8% | -9.98%
